Source: PubChem BioAssay

Key:
[1] = test system: Botulinum neurotoxin type F light chain protease (Clostridium botulinum); test: Clostridium botulinum type F light chain protease inhibitors, microsphere substrate cleavage, validation (AID 588459); details: multiplex microsphere protease substrate cleavage assay, flow cytometry; at 10 µM; active compounds read high
[2] = target: Botulinum neurotoxin type A (Clostridium botulinum) (UniProt P0DPI0); test: BoNT/A light chain protease inhibitors, biochemical, multiplex microsphere flow cytometry, validation set (AID 588460); details: at 10 µM, active compounds read high
Sequence of Botulinum neurotoxin type A (Clostridium botulinum) (P0DPI0 whole entry, looked up): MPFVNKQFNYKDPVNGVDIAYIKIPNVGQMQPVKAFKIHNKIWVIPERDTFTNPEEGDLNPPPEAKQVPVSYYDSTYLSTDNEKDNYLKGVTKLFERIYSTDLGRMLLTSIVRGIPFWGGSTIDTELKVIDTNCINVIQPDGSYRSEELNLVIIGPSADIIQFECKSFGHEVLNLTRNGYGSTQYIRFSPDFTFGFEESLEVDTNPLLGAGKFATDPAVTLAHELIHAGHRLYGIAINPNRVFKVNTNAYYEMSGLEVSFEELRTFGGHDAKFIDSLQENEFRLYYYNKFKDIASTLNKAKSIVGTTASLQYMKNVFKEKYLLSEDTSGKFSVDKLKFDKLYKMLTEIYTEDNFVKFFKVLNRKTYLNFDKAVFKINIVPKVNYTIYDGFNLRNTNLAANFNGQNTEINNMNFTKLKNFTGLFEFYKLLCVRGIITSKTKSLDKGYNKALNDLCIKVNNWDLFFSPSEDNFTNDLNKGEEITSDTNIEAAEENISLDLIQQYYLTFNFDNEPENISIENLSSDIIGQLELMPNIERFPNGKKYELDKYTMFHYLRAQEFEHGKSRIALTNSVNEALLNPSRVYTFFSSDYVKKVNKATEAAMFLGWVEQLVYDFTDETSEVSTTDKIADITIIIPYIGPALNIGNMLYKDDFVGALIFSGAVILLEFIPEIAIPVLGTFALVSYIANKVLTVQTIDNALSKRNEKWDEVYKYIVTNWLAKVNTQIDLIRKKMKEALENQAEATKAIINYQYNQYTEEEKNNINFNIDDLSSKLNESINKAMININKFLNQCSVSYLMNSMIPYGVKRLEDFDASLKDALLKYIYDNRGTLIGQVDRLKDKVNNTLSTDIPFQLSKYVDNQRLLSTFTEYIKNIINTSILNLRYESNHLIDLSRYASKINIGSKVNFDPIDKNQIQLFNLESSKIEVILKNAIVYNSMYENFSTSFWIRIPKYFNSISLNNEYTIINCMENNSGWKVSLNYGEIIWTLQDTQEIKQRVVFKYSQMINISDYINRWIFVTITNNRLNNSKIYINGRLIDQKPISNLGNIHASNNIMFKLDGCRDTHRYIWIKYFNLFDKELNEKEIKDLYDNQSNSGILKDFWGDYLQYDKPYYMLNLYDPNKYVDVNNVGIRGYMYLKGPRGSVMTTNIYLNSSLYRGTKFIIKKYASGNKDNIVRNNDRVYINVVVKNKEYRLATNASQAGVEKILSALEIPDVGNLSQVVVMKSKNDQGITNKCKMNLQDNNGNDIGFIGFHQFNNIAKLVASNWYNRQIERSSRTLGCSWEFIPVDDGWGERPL

[3] = target: Lethal factor (Bacillus anthracis) (UniProt P15917); test: Bacillus anthracis lethal factor inhibition, microsphere flow cytometry protease assay, validation at 10 µM (AID 588461); details: multiplex microsphere protease cleavage assay, active compounds read high
Sequence of Lethal factor (Bacillus anthracis) (P15917 whole entry, looked up): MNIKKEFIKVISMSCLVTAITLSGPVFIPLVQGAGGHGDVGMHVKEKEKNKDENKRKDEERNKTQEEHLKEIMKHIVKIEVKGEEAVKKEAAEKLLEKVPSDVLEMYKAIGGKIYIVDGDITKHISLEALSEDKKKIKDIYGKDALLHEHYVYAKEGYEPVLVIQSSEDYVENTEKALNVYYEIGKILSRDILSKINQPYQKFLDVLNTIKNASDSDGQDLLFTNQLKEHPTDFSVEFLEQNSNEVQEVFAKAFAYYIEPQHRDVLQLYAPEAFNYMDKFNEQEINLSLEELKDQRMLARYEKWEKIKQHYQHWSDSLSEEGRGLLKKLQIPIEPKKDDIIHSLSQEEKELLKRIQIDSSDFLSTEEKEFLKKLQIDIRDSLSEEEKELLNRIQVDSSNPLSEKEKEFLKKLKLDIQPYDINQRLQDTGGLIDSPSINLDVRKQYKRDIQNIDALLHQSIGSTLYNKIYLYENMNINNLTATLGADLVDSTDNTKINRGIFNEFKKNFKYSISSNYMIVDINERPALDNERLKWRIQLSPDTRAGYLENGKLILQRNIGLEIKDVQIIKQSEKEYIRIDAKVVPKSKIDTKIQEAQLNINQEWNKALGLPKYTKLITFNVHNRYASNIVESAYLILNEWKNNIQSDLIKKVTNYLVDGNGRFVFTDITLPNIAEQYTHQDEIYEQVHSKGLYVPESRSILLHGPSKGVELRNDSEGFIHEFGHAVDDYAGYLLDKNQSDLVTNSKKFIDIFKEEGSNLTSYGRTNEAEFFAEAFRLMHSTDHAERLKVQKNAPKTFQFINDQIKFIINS

Measured: inhibition

Cc1ccc(C(=O)O)cc1NC(=O)c1cccs1
inactive: [1] -1.2% | [2] 0% | [3] 2%

CC1(C)CC(=O)c2cc(O)ccc2O1
inactive: [1] 2% | [2] 0.1% | [3] -2.1%

CCCNC(C)C(=O)Nc1ccccc1C (configuration not stated)
inactive: [1] 0.2% | [2] 0.2% | [3] -4.8%

COc1ccc(CCN(C)CCCC(C#N)(c2cc(OC)c(OC)c(OC)c2)C(C)C)cc1OC (configuration not stated)
inactive: [1] 5.3% | [2] 1.8% | [3] 6.4%

COc1ccc(C(=O)/C=C/c2cc(C(=O)O)cc3c2OCOC3)c(O)c1
inactive: [1] 1.3% | [2] -0.8% | [3] 4.4%

Cc1coc2c1c(C)cc1oc(=O)c(Cc3ccccc3)c(C)c12
inactive: [1] 1.9% | [2] -0.5% | [3] -4.3%

COc1ccc(CN(CCC(c2ccccc2)c2ccc(OC(C)C)cc2)C(=O)CCl)cc1OC (configuration not stated)
inactive: [1] -3.8% | [2] 0.3% | [3] -6.4%

COCCn1c(SCCOc2ccccc2)nc2ccccc2c1=O
inactive: [1] 1.6% | [2] -0.3% | [3] -1.1%

CCOCC(=O)Nc1nc2ccccc2s1
inactive: [1] -2.1% | [2] 1.5% | [3] -0.2%

COc1cc2c(cc1OC)C(Cc1ccc(O)cc1)N(C)CC2 (configuration not stated)
inactive: [1] 2.2% | [2] 0% | [3] -0.9%

COC(=O)c1ccc(=O)n(Cc2ccco2)c1
inactive: [1] 3.3% | [2] -0.2% | [3] 3.8%

O=C1c2ccccc2C(=O)C1c1ccccc1
inactive: [1] -2.6% | [2] 0.2% | [3] 9.8%

Clc1ccc(Cn2c(CN3CCCC3)nc3ccccc32)cc1
inactive: [1] -2.6% | [2] -1% | [3] -0.3%

CCC(C)NCCOCCOc1ccc(Cl)c2ccccc12 (configuration not stated)
inactive: [1] -2.3% | [2] 1.8% | [3] -6.5%

CC(C)OC(=O)CC1C(=O)NCCN1C(=S)NC(=O)c1ccccc1Cl (configuration not stated)
inactive: [1] -1.8% | [2] -0.4% | [3] -0.2%

CC(C)[C@H]1CN(C)CCN1Cc1cn(C)nc1-c1cccc(Cl)c1
inactive: [1] 12% | [2] 8.3% | [3] 8.2%

CC(C(=O)O)c1ccc(N2Cc3ccccc3C2=O)cc1 (configuration not stated)
inactive: [1] 1.4% | [2] -1.6% | [3] -4.3%

c1ccc2c(CC3=NCCN3)cccc2c1
inactive: [1] -3.3% | [2] -2.2% | [3] -9.2%

COc1ccc(C(=O)c2oc3ccc(Br)cc3c2NC(C)=O)cc1
inactive: [1] 0.3% | [2] -1.1% | [3] -3.6%

COC(=O)[C@@H](N)CS
inactive: [1] 2.1% | [2] -1.9% | [3] -1.2%

COc1ccccc1-c1c(C(F)(F)F)oc2cc(OC(=O)c3ccc([N+](=O)[O-])cc3)ccc2c1=O
inactive: [1] 0.7% | [2] -0.5% | [3] 3.7%

CC1(C)NC(C(=O)O)Cc2c1[nH]c1ccccc21 (configuration not stated)
inactive: [1] -1.6% | [2] 1% | [3] -2.8%

Nc1nc(SCc2ccc([N+](=O)[O-])cc2)c2ncn(C3OC(CO)C(O)C3O)c2n1 (configuration not stated)
inactive: [1] 0.3% | [2] 1% | [3] 5%

COc1ccc2c(=O)c(-c3cnn(-c4ccccc4)c3)c(C)oc2c1
inactive: [1] -2.2% | [2] 0.9% | [3] 1.4%

Nc1ccn([C@@H]2O[C@H](CO)[C@@H](O)[C@@H]2O)c(=O)n1
inactive: [1] -1.4% | [2] -0.7% | [3] -1.8%

Cc1ccccc1C(=O)Nc1ccccc1C(=O)NCC(C)C
inactive: [1] -5.7% | [2] -0.4% | [3] 1.2%

Cc1ccc2[nH]c3c(=O)n(CCCN4CCN(C)CC4)cnc3c2c1
inactive: [1] 7.8% | [2] -1% | [3] -2.5%

O=C(CNC(=O)OCc1ccccc1)Oc1cc2oc(=O)cc(-c3ccccc3)c2cc1Cl
inactive: [1] 2.7% | [2] 0.9% | [3] 11.5%

O=C(N/N=C/c1ccc([N+](=O)[O-])o1)c1ccc(O)cc1
inactive: [1] 0.2% | [2] -3.9% | [3] -11.9%
